Sampled rows, rich in hits. Any-hit rate of the full collection: about 0.9%.
TexasRed fluor: alters Texas Red total fluorescence, flagging assay interference | TRb/SRC2 Texas Red total fluorescence interference | Potency, µM (series often up to 106 µM), for inactives: at the highest dose fluorescence change, negative = quenching | hit rate 0.29% among 280,000 | AID 1479; active means well fitted curve in either direction with a large enough effect; inconclusive means small, poorly fitted or top-dose-only effect
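Human TRb ligand-binding domain at 0.6 uM with 20 nM Texas Red SRC2 peptide in Tris buffer containing 1 uM T3 and 5% DMSO, incubated with compound 5 h at ambient temperature. Total fluorescence (555/632 nm) calculated as parallel + 2 × perpendicular.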
TRb SRC2 PPI: TRbeta-SRC2 interaction inhibition | P10828 | AID 1469 | TRbeta-SRC2 peptide binding, fluorescence polarization; receptor liganded with 1 µM T3 | hit rate 0.065% among 280,000 | Potency, µM (top dose mostly 106 µM), inactives show at the top dose activity change, negative = inhibition, usual class: inhibitors;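 further: plate controls were bound peptide for no effect and peptide without receptor for full effect; nearly all actives have a fitted effect of over 50% in size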
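Each compound concentration gave % activity, normalized to unbound and bound Texas Red SRC2 controls, from polarization read after 5 hr ambient incubation with T3-loaded human TRb LBD.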
BLM inh: inhibitors of human Bloom syndrome helicase BLM; P54132; recombinant BLM DNA unwinding, fluorescence dequenching; Potency, µM (series often up to 56.1 µM), without a hit: top-dose activity change, negative = inhibition, most hits filed as inhibitors; hit rate 0.2% among 350,000;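 further: plate controls were vehicle for no effect and no enzyme for full effect; nearly all actives have a fitted effect of over 35% in size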
APE1 inh: blocks human APE1 abasic DNA cleavage. Potency, µM (doses to about 65.8 µM), inactives show top-dose activity change, negative = inhibition, actives largely listed as inhibitors. hit rate 0.35% among 350,000. recombinant APE1, TAMRA/BHQ-2 abasic DNA cleavage fluorescence. AID 2517. P27695;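 further: plate controls were vehicle for no effect and reference inhibitor for full effect; nearly all actives have a fitted effect of over 55% in size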
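Incision of a quenched TAMRA/BHQ-2 THF abasic-site duplex (50 nM) by 0.75 nM APE1, after 15 min compound preincubation, measured as fluorescence increase over three 60 s reads. Values normalized to buffer, DMSO and NSC13755 control wells.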
RECQ1 inh-1: RECQ1 (human) helicase inhibition. hit rate 0.54% among 240,000. Potency, µM (doses to about 57.3 µM), inactives show at the top dose activity, negative = inhibition, actives largely listed as inhibitors. RECQ1 DNA unwinding, red fluorescence kinetic read. P46063. AID 2549;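 further: plate controls were vehicle for no effect and no enzyme for full effect; nearly all actives have a fitted effect of over 30% in size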
Target sequence (P46063 whole entry, looked up): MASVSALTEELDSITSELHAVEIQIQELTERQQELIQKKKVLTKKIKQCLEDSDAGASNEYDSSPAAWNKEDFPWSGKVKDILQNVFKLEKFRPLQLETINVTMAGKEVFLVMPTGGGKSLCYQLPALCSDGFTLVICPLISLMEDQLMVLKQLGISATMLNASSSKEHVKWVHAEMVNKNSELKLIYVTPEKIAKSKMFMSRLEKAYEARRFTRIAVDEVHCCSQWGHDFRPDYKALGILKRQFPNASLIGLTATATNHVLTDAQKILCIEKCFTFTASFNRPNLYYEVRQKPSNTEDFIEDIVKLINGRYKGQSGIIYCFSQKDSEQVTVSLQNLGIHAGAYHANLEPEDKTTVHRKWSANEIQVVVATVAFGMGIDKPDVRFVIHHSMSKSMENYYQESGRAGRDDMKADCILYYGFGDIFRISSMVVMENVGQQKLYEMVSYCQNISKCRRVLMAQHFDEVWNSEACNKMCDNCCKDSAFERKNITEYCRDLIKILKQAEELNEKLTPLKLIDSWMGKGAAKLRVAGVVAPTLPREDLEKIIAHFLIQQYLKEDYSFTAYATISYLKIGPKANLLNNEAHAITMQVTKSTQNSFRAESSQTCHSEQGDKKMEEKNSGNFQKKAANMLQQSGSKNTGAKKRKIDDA
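50 nM RECQ1T1 preincubated 15 min with compound in Tris pH 8.0 buffer with MgCl2, DTT, Tween-20 and 2.5 ug/ml poly(dI-dC); started with 200 nM TAMRA/BHQ-2 forked duplex and 2 mM ATP. Unwinding read as fluorescence (525/598 nm), two reads 2 h apart.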
RGS12 GoLoco inh: inhibitors of human Gai1-RGS12 GoLoco interaction (red fluorophore); P63096; Gai1:RGS12 GoLoco peptide FP, rhodamine, 10 min; Potency, µM (doses to about 61.6 µM), for inactives: at the top dose activity, negative = inhibition, most hits filed as inhibitors; hit rate 0.44% among 230,000; AID 880; active means well fitted inhibition curve with a large enough effect, not every such curve was filed as active; inactive means no such curve, though single readings can be large or run the other way; further: nearly all actives have a fitted effect of over 30% in size
RECQ1 conf: confirmation of human RECQ1 helicase inhibitors; hit rate 28% among 610; RECQ1 helicase DNA unwinding, fluorescence; Potency, µM (titrated, usually from 229 µM), inactives show top-dose activity change, negative = inhibition, actives largely listed as inhibitors; shares compounds with RECQ1 inh-1; further: nearly all actives have a fitted effect of over 45% in size
ADP FP counter: displaces ADP in a fluorescence polarization counter-screen for RECQ1 hits | hit rate 27% among 530 | shares compounds with RECQ1 inh-1 | ADP fluorescence polarization displacement counterscreen | Potency, µM (series often up to 228 µM), inactives show at the top dose activity change, negative = inhibition, hits mostly inhibitors | AID 2711; further: nearly all actives have a fitted effect of over 45% in size
RECQ1 inh-2: confirmation of human RECQ1 helicase inhibitors; shares compounds with RECQ1 inh-1; recombinant RECQ1 DNA unwinding, red fluorescence; Potency, µM (series often up to 119 µM), for the others: top-dose activity, negative = inhibition, hits mostly inhibitors; hit rate 15% among 1,100; further: nearly all actives have a fitted effect of over 50% in size
* hit, by the source's call; ? = inconclusive; / = not tested or not shown; [ ] = remark or other dose. Unless noted, the call rests on the fitted dose curve; in most records, active means well fitted curve in the direction sought with a large enough effect; inconclusive means small, poorly fitted or top-dose-only effect, or another doubt; inactive means no such curve, though single readings can be large; an effect the other way counts as inactive or inconclusive. Unless noted, on the % scale 0 is the no-effect control and ±100 the full control effect; potency means the concentration at half of the fitted maximal effect.

SMILES | TexasRed fluor | TRb SRC2 PPI | BLM inh | APE1 inh | RECQ1 inh-1 | RGS12 GoLoco inh | RECQ1 inh-2 | others
COc1ccc(-c2cc(C(=O)O)no2)cc1 | 1% | 4% | 7% | 6% | ? | 8% | 4%
Cc1ccc(CN2C(=O)N/C(=C\c3cccn3-c3cccc(C(=O)O)c3)C2=O)cc1 | 2% | 3% | -6% | 16% | -3% | 10% | /
CN(c1ccccc1)S(=O)(=O)c1nnc(NC(=O)COc2ccccc2)s1 | -25% | -6% | -6% | 60% | / | / | /
O=C(CC1C(=O)NCCN1Cc1ccc(F)cc1)NCCOc1cccnc1 (stereo unspecified) | -2% | -2% | -3% | -6% | -9% | -18% | /
CCn1c(CSc2nnc(-c3ccncc3)n2C)nc2cc(C(=O)O)ccc21 | 45µM*[fluorescent] | 40µM* | -6% | -10% | 14µM* | 14µM* | 79µM* | RECQ1 conf=40µM*;ADP FP counter=7.1µM*
CCCCN(c1ccccc1)S(=O)(=O)c1ccc2c(c1)CCN2C(=O)CCC(=O)O | -2% | 0% | -4% | -9% | -10% | 4% | / | RECQ1 conf=0%;ADP FP counter=?
Cc1ccccc1NC(=O)CSc1nc(N)c2c3c(sc2n1)CSC(C)(C)C3 | 0% | 4% | -6% | -2% | 22µM* | 5% | -18%
CCOc1ccc(NC(=O)c2ccccc2NC(=O)CN(C)CC(=O)Nc2ccc(C)cc2)cc1 | 0% | 3% | -1% | -7% | ? | 2% | -2%
CCCCCCc1nc2ccccc2c(=O)n1NC(=O)c1c(O)c2cccc3c2n(c1=O)CCC3 | -4% | -13% | -1% | 0% | -6% | 2% | / | RECQ1 conf=-12%;ADP FP counter=13%
CCn1c(C)c(C2=CCN(S(=O)(=O)c3ccccc3)CC2)c2ccccc21 | ? | 10% | -6% | -10% | 25µM* | 73% | ? | RECQ1 conf=50µM*
Cc1ccc(Nc2nc(=O)[nH]nc2C)cc1 | -6% | -6% | 2% | 0% | -2% | -3% | /
C[C@H]1[C@H](C)CC[C@]2(C(=O)O)CC[C@]3(C)C(=CC[C@H]4[C@]3(C)C[C@@H](O)C3[C@](C)(CO)[C@H](O)[C@@H](O)C[C@]34C)[C@H]12 (stereo partly specified) | / | / | / | / | / | 4%[14.2 µM] | /
CC(CNC(=O)Cn1ncc2c3ccccc3n(Cc3cccc(Cl)c3)c2c1=O)c1ccccc1 (stereo unspecified) | -3% | -1% | -6% | / | / | / | /
N#Cc1ccc(Nc2nn3c(=O)c4ccccc4nc3s2)cc1 | / | / | / | -39% | / | / | /
CC(=O)c1cc(-c2ccc(F)cc2)n(CCC(=O)NCc2ccc(C)cc2)c1C | -3% | 2% | 0% | / | / | / | /
O=C(O)c1c(Cl)c(Cl)c(Cl)c(Cl)c1-c1c2cc(I)c(=O)c(I)c-2oc2c(I)c(O)c(I)cc12 | 2.8µM*[fluorescent] | 5µM* | 14µM* | 14µM* | 14µM* | 33% | / | RECQ1 conf=45µM*;ADP FP counter=0.89µM*
Nc1c(C(=O)Nc2ccccc2F)sc2nc(-c3cccnc3)ccc12 | -3% | 2% | -6% | 13% | 32µM* | 4% | -15%
CSc1ccccc1NC(=O)COC(=O)c1ccccc1Cc1ccccc1 | 0% | -3% | -8% | -4% | 25µM* | 3% | -3%
NC(=O)c1sc2nc(-c3ccco3)ccc2c1N | -22% | -8% | -7% | ? | 11µM* | -1% | -17%

Screening results (PubChem)
